# From the supplement of paper PMC6555819
# How the values were obtained:
# Test in all cases: PBM binding z-score (relative to random genomic background probes); higher = stronger binding; sequences stand for … in GC…GCGATTGACAGCGTAGAATGAAGG
# [1] = tested on: RARb homodimer (NR concentration 270 nM)
# Outline: (§1)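 Each nuclear receptor dimer, without ligand, was incubated for 1 h on custom Agilent 4×180K protein-binding microarrays. Binding was detected with antibodies against each partner (one per run), and scanned fluorescence was regression-normalized. The binding z-scores are referenced to random human genomic background probes.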
# [2] = tested on: RARg:RXRa (NR concentration 270 nM, RXRa partner concentration 90 nM)
# Outline: as §1
# [3] = tested on: RARg homodimer (NR concentration 270 nM)
# Outline: as §1
# [4] = tested on: RXRa DBDmut IVT, anti-RXR (DBD mutation: RXRa K156A/R161A, NR concentration 90 nM)
# Outline: as §1
# [5] = tested on: RXRa homodimer (NR concentration 180 nM)
# Outline: as §1
# [6] = tested on: THRa:RXRa (NR concentration 90 nM, RXRa partner concentration 90 nM)
# Outline: as §1
# [7] = tested on: THRa homodimer (NR concentration 90 nM)
# Outline: as §1
# [8] = tested on: VDR homodimer (NR concentration 270 nM)
# Outline: as §1
Sequence,PBM binding z-score [1],PBM binding z-score [2],PBM binding z-score [3],PBM binding z-score [4],PBM binding z-score [5],PBM binding z-score [6],PBM binding z-score [7],PBM binding z-score [8]
CGAACTAGCTCATTGACAGGACAGTGAATAGTAA,0.184,-0.00563,0.0455,0.00616,-0.33,-0.0508,-0.291,-0.0514
TCTAGTTGGTCAAATGTCACACACTCGAAATGCG,1.64,1.73,1.78,1.24,1.68,0.653,0.677,0.702
TGTCAAAGTTCAAAGGTAACTTAAGTATCCACAC,3.71,6.26,6.11,4.5,7.54,3.6,-0.309,4.03
AATACAGGGACACTAGGCCAGAGTAGGTACGAAT,0.487,0.347,0.984,0.0578,-0.151,0.812,0.241,0.347
CTTCCAAGGTCAAAGGTCAGTGAAGAGATGACGG,5.53,8.63,8.01,3.91,10.4,5.02,3.03,3.67
TCGTGTAGATCAAGCAGGTTAAGAAAGCCTGAGT,-0.0651,-0.125,-0.344,0.445,0.247,0.168,-0.744,-0.0255
GCTAGTTCGTCAGTAAAAGGTCACACACCGGTCG,5,5.12,4.64,2.51,5.36,3.72,1.98,2.88
CGTCCAGGGTCAAGGTCAGTGAAAGAGACTCGAA,4.96,6.51,6.69,2.77,6.61,4.19,2.79,2.98
ATCTCTAGGTAAAGTGCAGTGAAAGATCGATAGA,0.108,0.474,0.497,0.0332,0.222,0.316,-0.174,-0.0309
CCTCGGAGGACAGAATGTCAGAGCTGTCCGCTTT,-0.0927,-0.321,0.175,-0.282,-0.66,-0.251,-0.615,-0.654
TGATATAGGTAAATGCTAGGTGAAAGTCCGATCT,0.551,0.276,0.33,-0.331,0.453,1.18,0.59,-0.0449
TCATATAGGTAAATGCTAGGAGAAAGTCCGATCT,-0.501,0.278,0.46,1.67,0.597,-0.0458,-0.197,-0.0177
TATCCTAGGTCATTCAGGGGCCAGTATAGAAAGC,3.68,6.44,4.99,2.55,3.59,3.76,1.57,2.01
CCTCGCAGGCCAGGGTCACTCAAGCATTTCGCTT,2.71,2.93,2.2,0.363,3.06,2.84,1.2,1.43
TTACCACGGTGAAAGGTCGTTGATGCACGCCTTG,1.77,2.34,1.01,0.51,3.04,1.69,0.129,1.53
GGAACGAGGGCATTCGAGCTGATAGCATGGCGAT,0.164,0.737,1.2,2.72,0.444,0.7,-0.936,1.53
GCAGACAGGTGAAGCGCAGGTAACTCAGGGTGGC,-0.151,0.302,0.0246,-0.801,0.395,0.73,-0.688,-0.755
TAGCCTAGGTCATTCAGGGGCCAGTGTAGAAAGC,3.6,6.11,4.75,1.83,3.15,3.58,0.809,1.58
TCTAGTAGGTTAGGGGCATTCAGAATGGCGTCGA,1.31,0.656,0.586,1.42,0.98,1.03,0.797,1.39
ATATGTAGGTTACCTCCGGGTCATTCAGGCTATG,3.04,4.19,2.43,0.792,3.8,3.78,2.66,2.02
CAGCCTAGGTCAGGGCTAGTATAGGAGGAACGTT,2.38,2.93,3.76,-0.422,1.49,1.82,0.321,-0.179
GCTGCTAGGTCAGGCTGGTCAGCTAACGGGTACG,2.55,2.75,4.34,0.391,1.07,1.63,0.201,-0.177
CCTAGTTGGTGAGGAGGTCACACACCGGATATGA,3.83,4.09,3.23,0.474,3.91,3.34,2.03,2.53
AATACAGGGTCACTAGCCCAGAGTAGGTACGAAT,2.95,4.82,4.62,2.61,5.17,3.22,1.13,2.21
CCGACTGGGGCATAAGATTACCATAAGCCAGCCC,-0.156,-0.0949,0.359,-0.222,-0.0512,-0.577,-0.917,-0.442
GGAACGAGGGCATTCGAGTAGATAGCATGGCGAT,0.0849,0.96,1.23,3.24,0.859,1.41,-0.662,1.51
AGAACGACGGCAATGAGTTGATAGCACGGGTGGC,-0.961,-0.245,-0.185,-0.402,0.0598,-0.626,-1.12,-0.0582
TCATATAGGTAACGGTGAAAGTCGAACGATATGA,-0.17,0.474,0.423,0.399,0.79,-0.0623,-0.6,-0.165
